Measurements published in PubChem BioAssay (EPA / NIEHS).
Records with an inconclusive call do not appear. Activity calls are given as the source filed them. How the source made its calls: active means hit-call score of the fitted dose curve at least 0.9, where 1 is the maximum; inconclusive means response in the unintended direction; inactive means score below 0.9.

What follows are compounds tested on Cytochrome P450 2C9 (Homo sapiens) (UniProt P11712) (assay: CLD_CYP2C9_24hr: CellzDirect (CLD) Gene Expression Assay for xenobiotic metabolism (CYP2C9) at 24 hours (AID 2283688)).
Experimental: CLD_24hr is a cell-based, multiplexed-readout assay that uses hepatocyte, a human liver primary cell, with measurements taken at 24 hours after chemical dosing in a 96-well plate.CLD_CYP2C9_24hr is one of 16 assay component(s) measured or calculated from the CLD_24hr assay. It is designed to make measurements of mRNA induction, a form of inducible reporter, as detected with chemiluminescence signals by Quantitative Nuclease Protection Assay (qNPA) technology.Data from the assay component CLD_CYP2C9_24hr was analyzed at the endpoint, CLD_CYP2C9_24hr, in the positive analysis fitting direction relative to DMSO as the negative control and baseline of activity. Using a type of inducible reporter, gain-of-signal activity can be used to understand changes in the reporter gene as they relate to the gene CYP2C9. Furthermore, this assay endpoint can be referred to as a primary readout. To generalize the intended target to other relatable targets, this assay endpoint is annotated to the cyp intended target family, where subfamily is xenobiotic metabolism.
Human hepatocyte cultures were treated daily for two consecutive days with fresh dosing solutions containing appropriate concentrations of the 320 ToxCast chemicals (chemical identities were blinded to CellzDirect and other ToxCast collaborators), vehicle control (0.2% DMSO), and positive control inducers as summarized in Table 1. Due to the large number of treatment groups and chemicals examined, the ToxCast chemicals were divided into two groups (spanning two independent cultures of hepatocytes from separate donor preparations (Hu778: ToxCast plates 1 and 2; Hu776: ToxCast plates 3 and 4). Each preparation of human hepatocyte cultures was treated with respective vehicle control, medium only control, set of six positive controls/reference chemicals for the five hepatic receptor pathways, and a subset of eight of the ToxCast chemicals (indoxacarb, pyrithiobac-sodium, norflurazon, cyhalofop-butyl, methomyl, thiram, acetochlor, and propiconazole). These replicate data, coupled with internal replicates designed within the blinded ToxCast chemical library, provided additional data to evaluate interindividual differences between hepatocyte preparations and their potential impact on chemical profiles.Cell morphology and integrity were evaluated using phase-contrast microscopy as an indicator of hepatocyte cell health (Tyson & Green, 1987). Cultures for each treatment group (i.e., media, vehicle [0.2% DMSO], positive control inducers [multiple concentrations], and the ToxCast chemicals [multiple concentrations]) were observed and cell morphology was assessed relative to vehicle control cultures at each harvest time point (0, 6, 24, or 48 h). […] Images were evaluated at the conclusion of the study to assess changes in cell integrity and account for the effects of chemical exposure on uncharacteristic changes in concentration-dependent gene expression profiles. The results from these determinations of apparent cytotoxicity were annotated (yes/no) alongside the corresponding qNPA data for reference.At the conclusion of each treatment period, hepatocyte cultures (96-well) were washed with 1 volume of HBSS, lysed by addition of 25 ul ArrayPlate lysis buffer (HTG, Tucson, AZ), and 70 ul/well of Denaturation Oil, denatured by incubation at 95C for 10 min, and frozen at approximately -70C until analysis by nuclease protection assay (qNPA) (Roberts et al., 2007). For qNPA analysis, cell lysates were thawed at 50C for approximately 30 min, qNPA probes were added, and samples were incubated at 95C for 10 min to begin the detection process by denaturing the target RNA, dissociating the duplexes and secondary structure hybridization. At the conclusion of the hybridization period, S1 nuclease reagent was added to each sample to digest all nonprotected nucleotides at 50C for 60-90 min. […]
`CCOP(=O)(NC(C)C)Oc1ccc(SC)c(C)c1` (configuration not stated) was tested, and the outcome was “inactive”. For `CCOC(=O)CC(SP(=O)(OC)OC)C(=O)OCC` (configuration not stated), the outcome was “inactive”. With `CCCOc1nn(C(=O)NS(=O)(=O)c2ccccc2C(=O)OC)c(=O)n1C` the outcome was “inactive”. With `CC(C)=CC1C(C(=O)OCN2C(=O)C3=C(CCCC3)C2=O)C1(C)C` (configuration not stated) the outcome was “inactive”. For `CCc1cccc(C)c1N(C(=O)CCl)C(C)COC` (configuration not stated), the outcome was “inactive”. With `CCOP(=O)(OCC)Oc1cc(C)nc(C(C)C)n1` the outcome was “inactive”. In the case of `O=c1ccc(=O)[nH][nH]1`, the outcome is reported as “inactive”. `CCc1cccc(CC)c1N(COC)C(=O)CCl` was tested, and the outcome was “inactive”. In the case of `CCCCN(CC)c1c([N+](=O)[O-])cc(C(F)(F)F)cc1[N+](=O)[O-]`, the outcome is reported as “inactive”. For `CN1COCN(Cc2cnc(Cl)s2)C1=N[N+](=O)[O-]`, the outcome was “inactive”. For `C[N+]1(C)CCCCC1`, the outcome was “inactive”. With `CNC(=O)Oc1cccc2c1OC(C)(C)O2` the outcome was “inactive”. With `C#CCC1=C(C)C(OC(=O)C2C(C=C(C)C)C2(C)C)CC1=O` (configuration not stated) the outcome was “inactive”. In the case of `CC[C@H](C)[C@H]1O[C@]2(C=C[C@@H]1C)C[C@@H]1C[C@@H](C/C=C(\C)[C@@H](O[C@H]3C[C@H](OC)[C@@H](O[C@H]4C[C@H](OC)[C@@H](NC)[C@H](C)O4)[C@H](C)O3)[C@@H](C)/C=C/C=C3\CO[C@@H]4[C@H](O)C(C)=C[C@@H](C(=O)O1)[C@]34O)O2`, the outcome is reported as “inactive”. In the case of `CSc1nc(NC(C)C)nc(NC(C)C)n1`, the outcome is reported as “inactive”. In the case of `CCOP(=O)(SC(C)CC)N1CCSC1=O` (configuration not stated), the outcome is reported as “inactive”. With `CCC(=NOC/C=C/Cl)C1=C(O)CC(C2CCOCC2)CC1=O` (configuration not stated) the outcome was “inactive”. For `Nc1c(Cl)cc([N+](=O)[O-])cc1Cl`, the outcome was “inactive”. With `CCOC(=O)COc1cc(-c2nn(C)c(OC(F)F)c2Cl)c(F)cc1Cl` the outcome was “inactive”. For `CCOP(=S)(OCC)Oc1ccc2c(C)c(Cl)c(=O)oc2c1`, the outcome was “inactive”. `CNC(=O)ON=C(SC)C(=O)N(C)C` was tested, and the outcome was “inactive”. For `C#CC(C)(C)NC(=O)c1cc(Cl)cc(Cl)c1`, the outcome was “inactive”. In the case of `CCOP(=S)(OCC)OC(Cl)C(Cl)(Cl)Cl` (configuration not stated), the outcome is reported as “inactive”. With `COc1ccc(C(=CC(=O)N2CCOCC2)c2ccc(Cl)cc2)cc1OC` the outcome was “inactive”. In the case of `CN(C)C(=O)Nc1cccc(C(F)(F)F)c1`, the outcome is reported as “inactive”. `Cc1ccn2nc(S(=O)(=O)Nc3c(F)cccc3F)nc2n1` was tested, and the outcome was “inactive”. For `CCCCSP(=O)(SCCCC)SCCCC`, the outcome was “inactive”. In the case of `Nc1nc(N)nc(NC2CC2)n1`, the outcome is reported as “inactive”. In the case of `CON=C(C(=O)OC)c1ccccc1CON=C(C)c1cccc(C(F)(F)F)c1`, the outcome is reported as “inactive”. With `CCCSP(=O)(OCC)Oc1ccc(Br)cc1Cl` (configuration not stated) the outcome was “inactive”. With `COc1cc(OC)nc(Sc2cccc(Cl)c2C(=O)O)n1` the outcome was “inactive”. In the case of `CC(COc1ccc(Oc2ccccc2)cc1)Oc1ccccn1` (configuration not stated), the outcome is reported as “inactive”. In the case of `CCOP(=S)(Oc1cnc(C(C)(C)C)nc1)OC(C)C` (configuration not stated), the outcome is reported as “inactive”. For `CSC1=N[C@@](C)(c2ccccc2)C(=O)N1Nc1ccccc1`, the outcome was “inactive”. `C=C(C)[C@H]1Cc2c(ccc3c2O[C@@H]2COc4cc(OC)c(OC)cc4[C@@H]2C3=O)O1` was tested, and the outcome was “inactive”. For `CC(=NC#N)N(C)Cc1ccc(Cl)nc1`, the outcome was “inactive”. `CCC(CC)Nc1c([N+](=O)[O-])cc(C)c(C)c1[N+](=O)[O-]` was tested, and the outcome was “inactive”.
